Compound activity from PubChem BioAssay.
BAZ2B block: qHTS Assay for Inhibitors of BAZ2B | Bromodomain adjacent to zinc finger domain protein 2B (Homo sapiens), Q9UIF8 | AlphaScreen BAZ2B-H3K14Ac peptide displacement | Potency, µM (highest dose often 114 µM), most hits filed as inhibitors | 360,000 compounds, 4.4% hits | AID 504333, 2011; further: nearly all actives have a fitted effect of over 60% in size
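BAZ2B 50 nM plus b-H3(5-23)K14Ac 50 nM, PBS pH 7.4/0.01% Tween-20, 30 min RT; compound added (max 110 uM), 30 min RT; streptavidin donor/Ni-chelate acceptor beads 10 ug/mL final, 20 min dark; AlphaScreen read.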
G9a block: qHTS Assay for Inhibitors of Histone Lysine Methyltransferase G9a; Histone-lysine N-methyltransferase EHMT2 (Homo sapiens), Q96KQ7; G9a H3K9 monomethylation, AlphaScreen, 2 h; Potency, µM (series often up to 102 µM), actives largely listed as inhibitors; 350,000 compounds, 8.8% hits; further: nearly all actives have a fitted effect of over 75% in size
Target sequence (Q96KQ7 913-1193 limits assumed): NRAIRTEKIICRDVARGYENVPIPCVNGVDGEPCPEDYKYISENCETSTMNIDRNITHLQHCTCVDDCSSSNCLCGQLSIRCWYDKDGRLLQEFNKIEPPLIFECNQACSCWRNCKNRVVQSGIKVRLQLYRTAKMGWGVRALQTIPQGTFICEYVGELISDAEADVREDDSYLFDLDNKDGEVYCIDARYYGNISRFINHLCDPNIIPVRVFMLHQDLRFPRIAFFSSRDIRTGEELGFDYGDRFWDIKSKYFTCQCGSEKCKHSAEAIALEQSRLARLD
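Signal arises when biotinylated H3K9 peptide, once monomethylated, bridges streptavidin donor and antibody-captured acceptor beads. Enzyme at 20 nM was preincubated 15 min with test compounds; peptide 500 nM and SAM 20 uM then reacted for 2 h.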
CtBP-E1A blk: qHTS Assay for Inhibitors of the CtBP/E1A Interaction; AlphaScreen GST-E1A/His-CtBP binding, 1536-well; stronger effect = lower value; CtBP / adenovirus E1A interaction (AlphaScreen); 340,000 compounds, 0.49% hits; AID 651724, 2012; activity change, % (no concentration beside the values); in the data active means activity change below about -65%; inconclusive means mostly about -30% to -63%
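Homogeneous bead-based format: GST-tagged E1A captured on glutathione donor beads, His-tagged CtBP on nickel acceptor beads; compounds precede bead addition by 2 h at 37 °C.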
JMJD2A Tudor: qHTS Assay for Inhibitors of JMJD2A-Tudor Domain | Lysine-specific demethylase 4A (Homo sapiens), O75164 | AlphaScreen JMJD2A-Tudor / H3K4me3 peptide binding | Potency, µM (titrated, usually from 114 µM), actives largely listed as inhibitors | 390,000 compounds, 4.4% hits | AID 504339, 2011; further: nearly all actives have a fitted effect of over 50% in size
Six1-Eya2 inh: qHTS Assay for Inhibitors of the Six1/Eya2 Interaction; AlphaScreen GST-Six1/His-Eya2 binding, biochemical; stronger effect = lower value; activity change, % (no concentration beside the values); AID 651725, 2012; 360,000 compounds, 0.56% hits; Homeobox protein SIX1 (Homo sapiens) + Protein phosphatase EYA2 (Homo sapiens), …; in the data active means activity change below about -65%; inconclusive means mostly about -30% to -63%
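Homogeneous AlphaScreen proximity assay pairing GST-Six1 with His-tagged Eya2 (added as 5X mix: 250 nM and 500 nM) in 50 mM Tris pH 8.0, 300 mM NaCl, 1 mM TCEP. Glutathione donor and nickel acceptor beads; 1 h, 37 °C, dark.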
HP1b binding inh: HTS for Inhibitors of HP1-beta Chromodomain Interactions with Methylated Histone Tails. 390,000 compounds, 0.56% hits. Potency, µM (top dose mostly 114 µM), hits mostly inhibitors. AlphaScreen HP1-beta / biotin-H3K9me3 peptide binding. Chromobox protein homolog 1 (Homo sapiens), P83916; further: nearly all actives have a fitted effect of over 70% in size
Target sequence (P83916 whole entry, looked up): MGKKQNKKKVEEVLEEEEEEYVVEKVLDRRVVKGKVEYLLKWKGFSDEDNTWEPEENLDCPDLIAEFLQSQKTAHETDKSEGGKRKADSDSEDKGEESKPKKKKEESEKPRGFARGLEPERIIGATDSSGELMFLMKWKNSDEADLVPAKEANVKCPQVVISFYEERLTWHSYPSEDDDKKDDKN
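AlphaScreen: HP1-beta (50 nM) preformed 30 min with biotin-H3(1-18)K9me3 peptide (50 nM) in PBS pH 7.4, 0.01% Tween-20. Compound added for 30 min at RT, then streptavidin donor/nickel chelate acceptor beads (10 ug/mL) for 30 min.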
A number is an active result; . = inactive; ? = inconclusive; / = no result shown; ! = not active in a repeat; [ ] = another dose, or the depositor's remark. Shown are actives, neighbours in structure and some others; about 10% of the full set was active somewhere. Unless noted, the call rests on the fitted dose curve; in most records, active means well fitted inhibition curve with a large enough effect; inconclusive means small, poorly fitted or top-dose-only effect; inactive means no such curve, though single readings can be large or run the other way.

SMILES	BAZ2B block	G9a block	CtBP-E1A blk	JMJD2A Tudor	Six1-Eya2 inh	HP1b binding inh
O=C(c1cccc2ccccc12)C1CCCN(C(=O)CCCn2cncn2)C1 (stereo not drawn)	.	.	.	.	.	.
O=C(O)CSCC(=O)N1N=C2/C(=C/c3ccccc3)CCCC2C1c1ccccc1 (stereo not drawn)	.	50µM	.	.	.	.
Cc1nc(Nc2nc3ccccc3o2)nc2c1CCC2	/	?	.	10µM	.	.
Cc1ccc(CNC(=O)CCSCc2ccccc2F)cc1	.	.	.	.	.	.
CC(C)c1ccc(OCc2cc(=O)n3c(-c4ccccc4)csc3n2)cc1	.	.	/	.	/	.
Cc1ccc(NNC(N)=S)cc1Cl	.	?	.	?	.	.
CCOc1ncccc1C(=O)OCC(=O)c1ccc(F)cc1	.	.	.	20µM	.	.
Cc1cccc(NC(=O)CSCC(=O)Nc2ccc(S(=O)(=O)N3CCCCC3)cc2)c1	.	32µM	.	.	.	.
O=C(O)c1ccc(/C=C2/SC(=S)N(Cc3ccccc3)C2=O)cc1	?	?	.	?	.	.
CC1Cc2cc(/C(O)=C3/C(=O)C(=O)N(CCCn4ccnc4)C3c3ccco3)ccc2O1 (stereo not drawn)	?	?	.	31.6µM	.	.
O=c1oc2ccc3ccccc3c2cc1-c1nnc(Nc2cccc(C(F)(F)F)c2)s1	.	?	/	.	/	.
O=C(Oc1cccc(C(=S)N2CCOCC2)c1)c1ccc([N+](=O)[O-])cc1	?	31.6µM	.	?	?	?
Cc1cc(C)cc(OCC(=O)NNC(=O)c2ccccn2)c1	?	?	/	.	-68	?
CCN(C(=O)Cn1c(=O)oc2ccccc21)c1c(N)n(Cc2ccccc2)c(=O)[nH]c1=O	.	.[12.7 µM]	/	.	.	.
COCCCN1CN(S(=O)(=O)c2ccc(Cl)cc2)c2nc3ccccc3nc21	.	28µM	.	.	.	.
CCn1c(CSc2nc3ccccc3s2)nnc1SCC(=O)c1ccc2c(c1)OCCO2	.	?	.	79µM	.	.
CCOc1ccc(NC(=O)COc2ccc(-n3cnnn3)cc2)cc1	.	.[12.7 µM]	.	.	.	.
CC(C)(C)c1ccc(C(=O)NC(=S)NCc2cccnc2)cc1	.	?	.	?	.	.
CCc1cc(C(=O)Nc2sc(C)c(CC)c2C#N)no1	.	2.5µM	/	.	/	.
CCOc1ccc(CNC(=O)C2CCN(C(=O)c3sccc3-n3cccc3)CC2)cc1	.	.	/	.	/	.
Cc1ccccc1OCCCn1c(CO)nc2ccccc21	.	.	.	.	.	.
Cc1ccc(NC(=S)NC2CCCCC2)cc1S(=O)(=O)N(C)C	.	40µM	.	.	.	.
Cn1c(=O)c(=O)n(C)c2cc(N3CCOCC3)c(NS(=O)(=O)c3ccc(F)c(Cl)c3)cc21	.	.	.	.	.	.
Cc1ccc2c(CN3CCCCC3)cc(=O)oc2c1C	.	.	.	.	.	.
COc1cc(/C=C2/C(=N)N3C(SC)=NSC3=NC2=O)ccc1OC(=O)c1ccco1	.	?	.	.	.	.
SMILES	BAZ2B block	G9a block	CtBP-E1A blk	JMJD2A Tudor	Six1-Eya2 inh	HP1b binding inh
COc1ccc(Oc2ncc3nc(-c4cccs4)c(=O)n(Cc4cccc(OC)c4)c3n2)cc1	/	.[12.7 µM]	/	/	/	/
O=c1c2cc3c(cc2[nH]c(=S)n1CCN1CCOCC1)OCO3	?	?	.	35µM	.	.
CCC(CC)N1CCN(C(=O)c2cc(OC)c(OC)c(OC)c2)CC1	?	/	.	50.1µM	.	?
O=C1C(Nc2ccccc2)=C(N2CCCCC2)C(=O)c2ccccc21	25µM	.[0.501 µM]	.	40µM	.	?
Cn1c(=O)n(C)c2cc(NC(=O)CCc3ccccc3)c(Br)cc21	50µM	/	.	.	.	.
COc1ccc(C(C)=O)cc1CSc1nnc(-c2ccc(Cl)cc2)n1-c1ccccc1	.	/	.	.	.	.
COc1ccc2ccccc2c1/C=N/Nc1cccc(C(=O)O)c1	?	45µM	.	.	.	.
CCNc1ccc(S(=O)(=O)N(C)C)cc1NCC(=O)Nc1c(F)cccc1F	.	.	.	.	.	.
O=C1C=CC(=O)N1N(c1ccccc1)c1ccccc1	32µM	1.8µM	.	18µM	.	?
CC1(c2nnc(-c3cccc(Cl)c3)o2)CC(c2cccc([N+](=O)[O-])c2)=NO1 (stereo not drawn)	.	44.7µM	.	?	.	.
COC(=O)c1ccccc1NC1CC(=O)N(c2c(C)cccc2C)C1=O (stereo not drawn)	.	?	.	.	.	.
CCOC(=O)C(CC(=O)O)NCc1ccco1 (stereo not drawn)	.	40µM	.	18µM	.	.
Cc1cccc(C)c1OCCSc1nc2ccccc2n1CC(=O)O	.	.[0.501 µM]	.	.	.	.
CCn1c(SCc2nc3scc(-c4ccccc4)c3c(=O)[nH]2)nnc1-c1ccc(Cl)cc1	.	.	.	.	.	.
CN(CC(=O)NCc1cccs1)CC(=O)Nc1ccccc1Cl	/	/	.	/	.	/
O=C(NCCSc1c[nH]c2ccccc12)c1ccc(Br)o1	.	79µM	.	.	.	.
COCCn1c(SCC(=O)Nc2cccc(S(N)(=O)=O)c2)nc2cc(Cl)ccc2c1=O	.	.	.	20µM	.	.
Cc1ccccc1-c1csc2ncnc(Sc3nnnn3C)c12	/	/	/	.	/	/
NS(=O)(=O)c1cnccc1Oc1cccc(Cl)c1	/	/	.	.	.	.
Cc1ccc(S(=O)(=O)NC(C)(C)CN2CCC(Cc3ccccc3)CC2)cc1	56µM	7.9µM	.	40µM	.	.
